MRP resist rev: reversal of MRP1-mediated doxorubicin resistance, primary screen, H69AR cells, doxorubicin co-treatment | actives 0.04% (n = 85,000) | differential viability (reversal), % at 10 µM | H69AR cells + 2 uM doxorubicin, CellTiter-Glo, 72 h;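 active = viability drop by adding the cancer drug above about 55%, with treated viability meeting a 40% cutoff, limit read from the data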;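 note: viability without doxorubicin minus viability with 2 µM doxorubicin for each compound; larger differential means the compound sensitizes cells more to doxorubicin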
MRP-1 activ: H69AR viability gain despite doxorubicin, primary screen, MRP-1 activator project, H69AR cells, CellTiter-Glo | AID 799, 2007 | viability increase, % at 10 µM | actives 0.61% (n = 140,000) | viability rescue;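 active = viability gain under doxorubicin at or above a set limit, the compound median plus 3 SD, cut at about 4.7% in these data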;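 note: MRP-1 overexpressing cells given doxorubicin 25 µM after compound pretreatment; 18-22 h compound pretreatment then 72 h with doxorubicin before readout; 0% = doxorubicin-only wells and 100% = vehicle-treated cells without doxorubicin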
sEH act: soluble epoxide hydrolase activators, primary screen, biochemical, human sEH | activation, % at 2 µM | purified human sEH enzymatic activity, activator screen | Bifunctional epoxide hydrolase 2 (Homo sapiens), P34913 | actives 0.04% (n = 91,000) | AID 717, 2007; in the data active = activation above about 37%
Target sequence (P34913 whole entry, looked up): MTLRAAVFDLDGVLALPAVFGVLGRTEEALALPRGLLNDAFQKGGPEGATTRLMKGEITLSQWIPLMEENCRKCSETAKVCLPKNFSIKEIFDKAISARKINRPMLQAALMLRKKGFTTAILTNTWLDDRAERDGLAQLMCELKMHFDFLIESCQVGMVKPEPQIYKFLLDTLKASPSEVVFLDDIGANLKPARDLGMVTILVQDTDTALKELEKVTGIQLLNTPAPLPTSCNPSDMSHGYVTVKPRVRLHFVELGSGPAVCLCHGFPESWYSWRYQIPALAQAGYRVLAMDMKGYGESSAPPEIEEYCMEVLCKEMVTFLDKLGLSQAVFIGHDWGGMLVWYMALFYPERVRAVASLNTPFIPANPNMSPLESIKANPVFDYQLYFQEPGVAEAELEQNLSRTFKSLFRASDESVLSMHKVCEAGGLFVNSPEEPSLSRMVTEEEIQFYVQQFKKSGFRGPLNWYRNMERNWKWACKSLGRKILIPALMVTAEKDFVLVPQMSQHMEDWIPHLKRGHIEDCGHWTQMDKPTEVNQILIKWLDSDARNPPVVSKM
Measles CPE: compounds protecting cells from measles virus cytopathic effect, primary screen, measles RdRp inhibitor project, single point, MLSMR library, absorbance | Measles virus-infected cells, CPE protection | actives 1.5% (n = 140,000) | protection (pct of control), % at 4 µM; in the data active = protection mostly above about 24%, no sharp cut-off; inactive = mostly below about 26%
SDO1 yeast rescue: growth rescue of sdo1-depleted yeast, primary screen, S. cerevisiae, bone marrow failure model | S. cerevisiae sdo1-depleted JHY4D growth rescue, OD600 30 h; stronger effect = higher value; pdr5 snq2 efflux-pump mutant strain | z-score at 10 µM | actives 0.21% (n = 140,000);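 active = z-score above 3 at both the 24 hr and the 30 hr optical density reads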;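 note: z-score against mean and SD of all compound wells on the same plate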
sEH inh: soluble epoxide hydrolase inhibitors, primary screen, biochemical, human sEH. inhibition, % at 2 µM. AID 707, 2007. actives 0.34% (n = 91,000). Bifunctional epoxide hydrolase 2 (Homo sapiens), P34913. recombinant human sEH enzymatic activity assay; in the data active = inhibition above about 80%
* hit, by the source's call; x = no result given. Shown are actives, neighbours in structure and some others; about 2.5% of the full set was active somewhere.

SMILES	MRP resist rev	MRP-1 activ	sEH act	Measles CPE	SDO1 yeast rescue	sEH inh
Cc1nc2ccc(NC(=O)c3cccc(C(F)(F)F)c3)cc2o1	x	-0.1	-3.1	60.7*	0.44	2.7
Nc1ncnc2c1ncn2[C@H]1C[C@H](O)[C@@H](CO)O1	x	0.2	x	3.9	0.35	x
O=C(CCc1ccccc1)NNC(=S)NC(=O)c1ccc(Cl)cc1	x	-0.1	6.4	4.8	-1	-4.4
COc1ccc(CNc2nc3ccccc3n2Cc2ccccc2)cc1OC	x	-2.7	-2.2	5.2	-0.59	1.8
O=C(OCCN1C(=O)c2ccccc2C1=O)c1cc(S(=O)(=O)N2CCOCC2)ccc1Cl	-0.5	-2.8	-2.8	74.0*	-1.23	3.1
Cn1c(=O)c2c(nc(SCCN3CCOCC3)n2Cc2cccc3ccccc23)n(C)c1=O	-29.0	-2.2	7.7	98.2*	-0.07	-8.2
CCOc1ccc2nc(C)cc(Nc3cccc([N+](=O)[O-])c3)c2c1	x	-5.1	x	1.9	0.22	x
c1ccc(-c2nnc(CSc3nc4ccccc4[nH]3)o2)cc1	x	-1.5	x	33.4*	-0.37	x
CC(C)c1ccc(NC(=O)NC2CCN(CC(=O)Nc3cccc4ccccc34)CC2)cc1	x	-0.2	-89.4	27.8	1.17	89.6*
CN(c1ccccc1)S(=O)(=O)c1cccc(NC(=O)CSc2ncc(C(F)(F)F)cc2Cl)c1	x	0.2	x	5.7	-0.45	x
C/C(Cl)=C/Cn1c(NCCN(C)C)nc2c1c(=O)n(C)c(=O)n2C	21.9	-0.8	-4.6	5.5	0.96	5.6
Cc1nc2cc(NC(=O)NCCC3=CCCCC3)ccc2o1	1.4	1.0	-81.4	1.6	-0.52	81.3*
COc1ccc(CC/C(C)=N\NC(N)=O)cc1	x	3.5	x	6.3	0.39	x
CC(Cc1cccs1)NC(=O)Nc1ccc(Cl)c(Cl)c1 (stereo not given)	0.0	-1.6	-89.9	1.6	-3.12	89.6*
Cn1cc(C(=O)C(F)(F)F)c2ccccc21	x	-0.5	5.3	52.5*	0.5	-4.8
O=C(NC1CCCC1)C(c1cccs1)N(C(=O)c1ccco1)c1ccc2c(c1)OCO2 (stereo not given)	-11.2	-1.8	7.0	14.5	0.94	-7.1
O=C(NCCc1c[nH]c2ccccc12)c1cccnc1	-13.4	-1.7	-4.0	74.2*	0.57	5.2
Cc1cc(N2CCN(C/C=C/c3ccccc3)CC2)n2ncnc2n1	27.6	-1.9	x	32.0*	0.17	x
CC(C)CC(=O)OCc1cn(-c2ccccc2)nn1	x	-2.4	4.2	8.0	-0.07	-7.0
C/C(=N/NC(=O)c1ccoc1C)c1ccc(NC(=O)c2ccncc2)cc1	x	-2.5	x	7.3	1.04	x
Cc1ccc(S(=O)(=O)NC(=O)c2cc(C)n(-c3cc(S(=O)(=O)N4CCOCC4)ccc3N3CCCC3)c2C)cc1	x	5.0*	3.0	10.8	1	-0.9
COc1ccc(-c2nc(C#N)c(NCCCn3ccnc3)o2)cc1OC	9.2	-3.4	-4.5	11.8	0.05	7.0
O=C1CC(N2CCOCC2)C(=O)N1Cc1ccc(N2CCCC2=O)cc1 (stereo not given)	0.1	1.7	-9.5	42.2*	0.17	9.6
CCC(C)NCCOCCSc1ccc(Cl)cc1 (stereo not given)	x	-3.4	-9.1	52.0*	-0.22	7.7
CCOc1cc(/C=N/NC(=O)C(=O)NCCCOC(C)C)cc(Br)c1O	x	-1.6	x	5.2	1.11	x
SMILES	MRP resist rev	MRP-1 activ	sEH act	Measles CPE	SDO1 yeast rescue	sEH inh
N#Cc1nc(-c2ccc(OCc3ccccc3)cc2)oc1NCc1cccnc1	-12.3	-3.1	6.4	5.1	-0.1	-7.8
O=C(CSc1nc2ccccc2o1)Nc1ccc(N2CCOCC2)cc1	x	0.0	-4.4	3.2	-0.51	3.7
CC(C)Cc1nnc(NC(=O)c2cc(-c3ccccc3)nc3ccccc23)s1	x	-1.6	2.5	43.9*	-0.69	-3.4
CCn1nnnc1SCC(=O)N1c2ccccc2Sc2ccccc21	0.7	-3.5	0.8	28.2*	-1.04	4.1
Cc1cccc(Sc2ccc([N+](=O)[O-])cc2[N+](=O)[O-])n1	x	-4.6	x	38.7*	0.07	x
CCOC(=O)Nc1ccc(Oc2ccccc2)cc1	6.8	-0.3	4.0	16.3	-0.24	-1.6
Cc1c(C(=O)N(C)Cc2ccccc2)oc2ccc(S(=O)(=O)N3CCCC3)cc12	-29.6	-0.2	11.2	80.6*	-1.14	-9.8
CN(C)/C=N/c1ncc(C(=O)c2ccc3ccccc3c2)s1	x	-4.3	48.5*	11.3	-0.49	-49.1
COc1ccccc1NCCC(=O)OCC(=O)Nc1ccc(Cl)cn1	-9.7	0.0	x	18.3	0.24	x
CCOCCCn1c(=S)[nH]c2cc(C(=O)NCCN(CC)CC)ccc2c1=O	13.1	-2.4	-4.7	33.7*	1.05	5.0
COc1cc(C2C(C#N)=C(C)NC(C)=C2C#N)cc(OC)c1OC	x	-1.1	x	6.7	0.95	x
CCCc1[nH]nc2c1C(c1ccc(OC(=O)N3CCOCC3)c(OC)c1)C(C#N)=C(N)O2 (stereo not given)	-7.3	-1.3	-2.7	8.2	-0.19	4.1
COc1ccccc1/C=N/NC(=O)CC(=O)NCc1cccnc1	x	-0.7	x	11.3	2.02	x
O=C(NC1CCCCC1)C(c1cc2c(cc1[N+](=O)[O-])OCO2)N1CCCCC1 (stereo not given)	x	-1.3	x	5.3	-0.62	x
O=C(NNc1ccc([N+](=O)[O-])cc1)C1CC1c1ccccc1 (stereo not given)	x	-0.5	x	22.8*	0.2	x
CSCC[C@H](NC(=O)c1ccc(Cl)c(S(=O)(=O)N2CCCC2)c1)c1nc2ccccc2[nH]1	-1.9	-3.5	-9.8	38.4	-0.05	10.8
CCn1c(CCNC(=O)c2cccs2)nnc1SCC(=O)Nc1nc(-c2ccccc2)cs1	7.7	-3.2	-11.8	34.5*	0.09	12.3
Cn1nnnc1SCC(=O)N1c2ccccc2Sc2ccccc21	11.0	-2.9	-12.0	5.1	0.14	10.9
CC1Cc2ccccc2N1S(=O)(=O)c1ccc2c(c1)n(C)c(=O)c(=O)n2C (stereo not given)	-0.1	-0.1	-2.0	10.2	0.56	4.7
Cc1cc(C)cc(-n2nnnc2SCC(=O)N2CCOCC2)c1	-0.2	-1.7	2.2	3.2	0.68	-1.0
CC(C)CC(=O)n1sc(NC(=O)c2ccccc2)nc1=O	x	6.5*	5.8	13.1	1.79	-6.9
COc1cc(/C=C/C(=O)OCC(=O)N2CC3(C)CC2CC(C)(C)C3)ccc1O (stereo not given)	x	-2.9	x	3.7	-1.47	x
COc1ccccc1NC(=S)NCc1ccc2c(c1)OCO2	x	-3.5	x	5.6	0.96	x
Cc1cccc(CSc2nnc(N)n2-c2ccccc2)c1	-9.4	-3.0	-7.2	5.9	0.65	8.2

Assay outcomes deposited in PubChem BioAssay by several laboratories.
